Test results published in ChEMBL document CHEMBL1157539, “Thousands of chemical starting points for antimalarial lead identification” (Nature, 2010).

Experiments:
Assay type in all cases: functional
Plasmodium falciparum [1] = assay: GSK_TCMDC: Inhibition of Plasmodium falciparum 3D7 in whole red blood cells, using parasite LDH activity as an index of growth. Test compounds present at 2uM
Plasmodium falciparum [2] = assay: GSK_TCMDC: Inhibition of Plasmodium falciparum Dd2 in whole red blood cells, using parasite LDH activity as an index of growth. Test compounds present at 2uM
HepG2 = assay: GSK_TCMDC: Percent inhibition of human HepG2 cell line. Test compounds present at 10uM.

| SMILES | Inhibition (Plasmodium falciparum [1]) [%] | Inhibition (Plasmodium falciparum [2]) [%] | Inhibition (HepG2) [%] |
| --- | --- | --- | --- |
| N#Cc1ccc(N(CCOC(=O)c2ccc(Br)s2)Cc2ccccc2C(F)(F)F)cc1C(F)(F)F | 82 | 48 | 8 |
| Cc1cc(=NN=Cc2ccccn2)c2cc(C(F)(F)F)ccc2[nH]1 | 100 | 100 | 0 |
| COc1cc(OC)cc(-c2nn(-c3ccc([N+](=O)[O-])cc3Cl)c(=S)n2Cc2ccco2)c1 | 100 | 100 | 15 |
| Cc1cc(F)ccc1-c1nc(NCCCN2CCCC2=O)nc2c1ccc(=O)n2-c1c(F)cccc1F | 88 | 80 | 0 |
| CCCCOc1cc(CNCCCCCCNCc2cc(OCCCC)cc3ccccc23)c2ccccc2c1.CS(=O)(=O)O | 100 | 92 | 99 |
| CN1CCCC(CN2CCN(Cc3cccc(-c4ccc(-c5nc6ccccc6[nH]5)cc4)c3)CC2)C1.O=C(O)C(F)(F)F (stereo not given) | 100 | 100 | 73 |
| Cc1ccc(C(=O)Nc2cc(S(=O)(=O)N3CCCC3)ccc2OCC(F)(F)F)cc1 | 93 | 3 | 0 |
| CCNc1cc(C(=O)N[C@@H](Cc2ccccc2)[C@H](O)CNC(C)(C)Cc2ccccc2)cc(N2CCCC2=O)c1.O=CO | 99 | 78 | 1 |
| CN(C)c1ccc2c(c1)Sc1cc(N(C)C)ccc1N2C(=O)c1cccc(C(=O)O)c1 | 99 | 73 | 8 |
| O=C(Nc1ccc(OC2CCN(Cc3ccc(F)cc3)C2)c(Cl)c1)c1ccc(F)cc1.O=C(O)C(F)(F)F (stereo not given) | 96 | 94 | 10 |
